Out of some 68,000 compounds screened, about 2,700 (4%) showed an effect of 50% or more. Shown is part of a subset that was picked to be rich in strong results.
These molecules were tested on Plasmodium berghei (assay: Screen against P. berghei liver stage (PbLuc), transformed with Luciferase, at 2uM). Conditions: tested at 2 uM.
Assay type: functional, HepG2

Row | Structure (SMILES) | INHIBITION [%]
1 | CCn1ccnc1CN1CCCN(C(=O)c2cc[nH]n2)CC1 | 0.74
2 | Cc1nocc1C(=O)N1CCc2c(CN(C)C)nn(C)c2C1 | 51.81
3 | Cc1nc(C(C)C)sc1C(=O)NS(=O)(=O)c1ccc(C#N)cc1 | 36.12
4 | Cc1cn2c(n1)CCC(NC(=O)CCn1cncn1)C2 (stereo not drawn) | 19.64
5 | O=C(O)c1cc(S(=O)(=O)Nc2cc(F)ccc2F)cc2c1OCCO2 | -41.21
6 | CCc1[nH]ncc1C(=O)N1CCN(c2nc(C)cc(OC)n2)CC1 | 51.83
7 | Cc1ccc(-c2nnc(CN3CCOC(Cn4cccn4)C3)o2)cc1 (stereo not drawn) | -47.05
8 | COc1ccc(C(C)NCc2c[nH]nc2C)cc1Br (stereo not drawn) | -8.5
9 | CC(NC(=O)CCCn1cnc2ccccc2c1=O)c1ncn[nH]1 (stereo not drawn) | 22.27
10 | Cc1ccc(C(=O)N2C[C@H]3CC[C@@H](C2)N(Cc2ccccc2)C3)cn1 | -17.44
11 | CC(C)CN1CCC2(CC1)C(=O)Nc1ccc(C(=O)N(C)C)cc12 | 11.28
12 | Cc1n[nH]c(C2CN(CC(=O)NCCC3=CCCCC3)CCO2)n1 (stereo not drawn) | 1.27
13 | c1ccc(-c2cc(CN3C[C@H]4CC[C@@H](C3)N(CC3CCC3)C4)on2)cc1 | 34.16
14 | COc1ccccc1S(=O)(=O)N1CCC(Oc2cccnn2)CC1 | 33.61
15 | CC(=O)NCCNC(=O)C1(N2CCCCC2)Cc2ccccc2C1 | 10.91
16 | CNC(=O)CN1CC[C@H]2CN(C(=O)c3cccc(C)c3)C[C@H]2C1 | 30.63
17 | O=C(c1cccs1)N1CCC(n2nc(-c3ccco3)ccc2=O)CC1 | 38.1
18 | COC(=O)NCC(=O)N1CCCn2nc(CN3CC[C@H](F)C3)cc2C1 | 52.85
19 | Cc1cc(=O)[nH]cc1C(=O)N1Cc2ccccc2N(C)CC1C (stereo not drawn) | 47.59
20 | Cn1cc(C(=O)NCc2ccc(OC3CCCCC3)nc2)ccc1=O | 2.66
21 | COCCN1CCC(CNC(=O)C2(c3ccc(F)cc3)CCC2)CC1 | 66.2
22 | O=c1[nH][nH]c2cn(-c3ccccc3)c(=O)n12 | -73.41
23 | O=C1[C@H]2CN(Cc3ccccc3)C[C@H]2CN1c1cncnc1 | 37.15
24 | Cc1ncc(C(=O)N2CCCC(n3nc(C)nc3C)C2)c(C(C)C)n1 (stereo not drawn) | 24.02
25 | COc1cc(I)c(Cl)cc1C(=O)N(C)C | 32.04
26 | CC(SCCC(=O)NC(N)=O)c1cccc(F)c1 (stereo not drawn) | 4.07
27 | CC(C)N1CCc2c(c(COc3cccnc3)nn2CC2CC2)C1 | -0.59
28 | CCc1cc(C(=O)N2Cc3ccccc3OC3(CCOCC3)C2)on1 | 14.05

— ChEMBL document CHEMBL4513216, “Probing the Open Global Health Chemical Diversity Library for Multistage-Active Starting Points for Next-Generation Antimalarials” (ACS Infect Dis, 2020)
